# High-throughput results (PubChem BioAssay)
# A selection: hits, their analogues and other compounds. The true share with any hit is near 14%.
# Pf growth 48h: inhibits P. falciparum growth in the first generation, 48 h. P. falciparum luciferase growth in erythrocytes, 48 h. Potency, µM (doses to about 28.7 µM), for inactives: top-dose activity change, negative = inhibition, usual class: inhibitors. 310,000 tested, 5.9% active. AID 504832; further: potency means the concentration at half of the fitted maximal effect
#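 Luminescence readout; reporter = integrated firefly luciferase in P. falciparum. RBC culture at 2% hematocrit, 0.1% parasitemia final, 37 C/5% CO2; decreased signal taken as growth inhibition.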
# HCMV inh: blocks human cytomegalovirus replication | HFF cells, HCMV-luciferase reporter, 72 h; hits give low values | activity change, negative = inhibition, % at 57.5 µM | 410,000 tested, 4.5% active | AID 1259415; in the data active means activity change below about -60%; inconclusive means no clear call, values can overlap the other calls; inactive means above about -39%
#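 Two compound doses tested in HFFs infected with HCMV-luciferase, MOI 1 PFU/cell, 72 h at 37C. Lysate luminescence read with OneGlo; data normalized against buffer-only and 10uM Salinomycin inhibitor controls.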
# Sm TGR block: S. mansoni TGR enzyme inhibition | Potency, µM (doses to about 114 µM), for inactives: at the highest dose activity change, negative = inhibition, most hits filed as inhibitors | purified TGR, DTNB reduction, TNB absorbance 405 nm | AID 485364 | 360,000 tested, 3% active | Q962Y6; further: potency means the concentration at half of the fitted maximal effect; nearly all actives have a fitted effect of over 60% in size
#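 First, TGR (20 nM dispensed) and NADPH were mixed with compound. Second, a 15 min room-temperature incubation followed. Third, further NADPH and then DTNB were added to start the reaction. Finally, TNB absorbance was monitored kinetically.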
# FBPA Giardia inh: Giardia lamblia aldolase inhibition | A8B2U2 | purified Giardia FBPA | Potency, µM (titrated, usually from 59.6 µM), for inactives: at the top dose activity, negative = inhibition, usual class: inhibitors | 290,000 tested, 0.71% active; further: potency means the concentration at half of the fitted maximal effect; nearly all actives have a fitted effect of over 55% in size
# Target sequence (A8B2U2 whole entry, looked up): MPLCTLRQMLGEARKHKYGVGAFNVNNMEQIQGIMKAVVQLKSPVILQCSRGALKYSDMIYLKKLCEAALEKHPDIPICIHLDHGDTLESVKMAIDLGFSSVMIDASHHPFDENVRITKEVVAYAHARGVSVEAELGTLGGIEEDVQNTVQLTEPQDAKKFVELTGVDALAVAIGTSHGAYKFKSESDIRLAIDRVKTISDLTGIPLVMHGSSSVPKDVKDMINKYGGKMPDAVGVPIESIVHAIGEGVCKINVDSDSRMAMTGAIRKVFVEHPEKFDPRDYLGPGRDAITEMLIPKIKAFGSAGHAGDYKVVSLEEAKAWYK
#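 40 nM FBPA preincubated 10 min at RT with compound (up to 57.5 uM final), then substrate plus GAPDH/TPI/NAD/arsenate coupling and diaphorase/resazurin added. Fluorescence read after 20 min at RT, 525/598 nm.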
# Pf growth 96h: P. falciparum growth inhibition at 96 hour, primary screen for plastid delayed-death inhibitors; P. falciparum luciferase reporter growth, 96 h; Potency, µM (top dose mostly 28.7 µM), for inactives: top-dose activity change, negative = inhibition, hits mostly inhibitors; 320,000 tested, 6.9% active; further: potency means the concentration at half of the fitted maximal effect
#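 Erythrocytes infected with luciferase-expressing P. falciparum were dispensed at 2% hematocrit and 0.05% parasitemia (final), then incubated with compounds 96 hours at 37 C in 5% CO2. Luminescence after detection reagent addition reported growth.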
# The depositor's hits bear a star; ? = inconclusive; · = no result shown; ! = not confirmed by another sample. Unless noted, the call rests on the fitted dose curve; in most records, active means well fitted curve in the direction sought with a large enough effect; inconclusive means small, poorly fitted or top-dose-only effect, or another doubt; inactive means no such curve, though single readings can be large; an effect the other way counts as inactive or inconclusive. On the % scale 0 is the no-effect control and ±100 the full control effect.
SMILES,Pf growth 48h,HCMV inh,Sm TGR block,FBPA Giardia inh,Pf growth 96h
Cc1cccc(OCc2nnc(SCC(=O)N(C(C)C)C(C)C)n2Cc2ccco2)c1C,12µM*,-12,?,1%,?
O=C(CCc1nnc(C2CCCCC2)o1)N1CCN(C2CCCCC2)CC1,26%,-23,56µM*,3%,-15%
COc1ccc(CNC(=O)/C=C/c2ccc(S(=O)(=O)N3CCOCC3)cc2)cc1,?,45,-13%,-7%,-22%
COc1cc(-c2noc(C)c2C#Cc2ccccn2)cc(OC)c1OC,5%,-18,35µM*,-5%,?
Cc1ccc(-c2nnn(CC(=O)N(Cc3ccco3)C(C(=O)NC3CCCC3)c3cccs3)n2)o1 (centres undefined),13µM*,-8,-26%,7%,?
Cc1cc2cc(C(c3nnnn3Cc3ccccc3)N3CCc4ccccc43)c(=O)[nH]c2cc1C (centres undefined),·,35,45µM*,?,5.2µM*
COc1cc(-c2nc3cnccn3c2Nc2ccc(C(C)C)cc2)ccc1O,?,-92*!,-9%,-1%,·
Cc1ccc(S(=O)(=O)N2CCN(C(=O)CSc3nnc(C)s3)C2)cc1,·,-10,-4%,5%,4.1µM*
Cc1ccc(-n2cnc3c(sc4nc(N5CCOCC5)c5c(c43)CCCC5)c2=O)cc1,?,-35,1%,3%,-8%
O=C1NC(=O)c2cc3ccccc3cc21,21%,0,-16%,·,3%
O=C(O)c1ccc(N=NN2CCCCCC2)cc1,139%,104,-15%,14%,8%
CC(OC(=O)CC(NC(=O)c1ccccc1Cl)c1ccccc1)C(=O)Nc1cccc(Cl)c1Cl (centres undefined),27%,-38,-8%,-2%,0%
N#C/C(=C\c1cccc(OC(=O)c2cccs2)c1)C(N)=O,-9%,58,-8%,-4%,-23%
Cc1cccc(-n2c(SCc3ccc([N+](=O)[O-])cc3)nnc2-c2c[nH]c3ccccc23)c1,?,?,·,0%,?
Cc1onc(-c2ccccc2)c1CNC(=O)Nc1cccc(Cl)c1,-155%,-40,-7%,-4%,9.3µM*
O=c1cnc2cnc(N3CCNCC3)nc2n1Cc1cccs1,·,·,·,0%,·
O=C(N/N=C/c1sc2ccccc2c1O)c1ccccc1,4.7µM*,·,-20%,?,?
CCCN1CCc2c(sc3nc(SC)n(-c4ccccc4)c(=O)c23)C1,0.93µM*,?,-18%,3%,0.74µM*
C=CCNC(=O)c1ccccc1NC(=O)c1ccc(Cl)c(S(=O)(=O)Nc2cc(C)ccc2C)c1,?,-18,-10%,0%,8.3µM*
CN(C)CCCN(C(=O)c1ccc2c(c1)CCCC2)c1nc2cc3c(cc2s1)OCO3,12µM*,?,1%,-22%,2.3µM*
CCN(C(=O)CSc1nc(-c2cccs2)nc2ccccc12)C1CCS(=O)(=O)C1 (centres undefined),?,-28,-1%,·,?
CCOC(=O)C(CN1CCCC1)c1ccccc1 (centres undefined),-30%,-24,0%,·,74%
O=C(CCN1CCCCCC1)Nc1ccccc1F,·,-1,·,·,·
Cc1nn2c(NCc3ccccn3)cc(C(C)(C)C)nc2c1-c1ccccc1,4.7µM*,-97*,-21%,-14%,2.9µM*
COc1ccc(C2CC(=O)N3CN(Cc4ccco4)CSC3=C2C#N)cc1 (centres undefined),66%,0,40µM*,?,?
CCCCC[C@H](O)/C=C/[C@H]1C=CC(=O)[C@@H]1C/C=C\CCCC(=O)O,-4%,·,40µM*,10%,4%
CCc1sc(N(C(=O)Cc2ccccc2)c2ccccc2F)nc1-c1ccc(C)cc1,?,?,7%,-1%,10µM*
COc1ccc(S(=O)(=O)N2CCCC2C(=O)Nc2ccc(C)cc2)cc1 (centres undefined),-26%,26,-26%,3%,62%
COc1ccc(Cl)cc1NC(=O)CN(C)C(=O)c1ccc(N2CCCCC2)c([N+](=O)[O-])c1,13µM*,?,16%,·,?
Cc1ccc(S(=O)(=O)N(C)c2c(C)ccc(S(=O)(=O)N3CCN(C)CC3)c2C)cc1,-28%,-3,-6%,5%,?
